In the library only some 7.4% were active in any assay of this set; here they are far more common.
NPC1 prom act: qHTS Assay for NPC1 Promoter Activators; hit rate 2.4% among 320,000; Huh7 NPC1 promoter luciferase reporter, 24 h; Potency, µM (doses to about 9.22 µM), hits mostly activators; further: nearly all actives have a fitted effect of over 60% in size
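Huh7 cells stably carrying NPC1 promoter–luciferase, plated in Opti-MEM with 10% FBS for 2 h, were exposed to compound in DMSO for 24 h at 37 °C; luciferase reagent was added for 10 min and luminescence read.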
SMN2 splice enh: qHTS Assay for Enhancers of SMN2 Splice Variant Expression | HEK293 SMN2-luciferase splicing reporter, luminescence, 30-36 h | Potency, µM (top dose mostly 46.1 µM), usual class: activators | hit rate 2.8% among 210,000 | AID 1458, 2008; further: nearly all actives have a fitted effect of over 55% in size
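HEK293 cells carry an SMN2 minigene-luciferase reporter in which exon 7 inclusion puts luciferase in frame. Cells were seeded at 2000 cells/well, attached for 10-12 hours, then exposed to compounds for 30-36 hours at 37C before ONE-Glo luminescence.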
FLuc counter: qHTS profiling assay for firefly luciferase inhibitor/activator using purifed enzyme and Km concentrations of substrates (counterscreen for miR-21 project) | Luciferin 4-monooxygenase (Photinus pyralis), P08659 | purified FLuc, Km substrates, luminescence inhibition | Potency, µM (series often up to 57.5 µM), actives largely listed as inhibitors | hit rate 6.9% among 360,000; further: nearly all actives have a fitted effect of over 55% in size
Target sequence (P08659 whole entry, looked up): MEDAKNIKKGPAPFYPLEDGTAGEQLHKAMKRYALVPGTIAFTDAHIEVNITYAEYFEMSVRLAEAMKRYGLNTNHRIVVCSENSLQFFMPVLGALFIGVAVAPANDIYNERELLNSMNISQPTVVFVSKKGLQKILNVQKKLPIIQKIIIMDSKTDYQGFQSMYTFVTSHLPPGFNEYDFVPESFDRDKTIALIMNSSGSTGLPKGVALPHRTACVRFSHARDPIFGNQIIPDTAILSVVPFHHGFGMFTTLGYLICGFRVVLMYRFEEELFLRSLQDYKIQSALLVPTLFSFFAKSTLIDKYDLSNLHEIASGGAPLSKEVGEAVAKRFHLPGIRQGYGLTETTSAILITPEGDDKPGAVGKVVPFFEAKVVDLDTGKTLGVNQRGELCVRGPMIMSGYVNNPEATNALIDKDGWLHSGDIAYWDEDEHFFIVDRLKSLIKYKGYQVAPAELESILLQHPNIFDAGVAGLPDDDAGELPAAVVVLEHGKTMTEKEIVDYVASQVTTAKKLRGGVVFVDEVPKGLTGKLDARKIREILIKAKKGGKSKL
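Biochemical qHTS of compounds, final roughly 60 µM downward over six points, against 10 nM purified firefly luciferase using Km concentrations of substrates (10 uM D-luciferin, 10 uM ATP) in Tris acetate pH 7.5 buffer; luminescence output.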
p53 reactivator: qHTS assay for re-activators of p53 using a Luc reporter; Potency, µM (doses to about 92.2 µM), most hits filed as activators; hit rate 0.063% among 320,000; H1299 p53-A138V BP100-luciferase reporter, luminescence, 24 h; further: nearly all actives have a fitted effect of over 45% in size
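p53-null H1299 cells stably carrying temperature-sensitive p53-A138V and a BP100-luciferase reporter were pinned with compounds (4-point, 1:5 series) and held 24 hrs at 37 deg C. Luminescence was read 10 min after detection reagent.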
Rab9 promoter act: qHTS Assay for Rab9 Promoter Activators. hit rate 2.8% among 320,000. Huh7 Rab9 promoter-luciferase reporter, luminescence, 24 h. Potency, µM (doses to about 9.22 µM), usual class: activators. AID 485297, 2010; further: nearly all actives have a fitted effect of over 60% in size
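Huh7 reporter line, Rab9 promoter upstream of luciferase. Compound exposure 24 h at 37 °C in reduced-serum medium with 10% FBS. Read-out: luminescence.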
ELG1 genotoxic: qHTS screen for small molecules that induce genotoxicity in human embryonic kidney (HEK293T) cells expressing luciferase-tagged ELG1; HEK293T ELG1-luciferase reporter, luminescence, 16 h; Potency, µM (doses to about 46 µM), actives largely listed as activators; hit rate 1.3% among 330,000; further: nearly all actives have a fitted effect of over 60% in size
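Reporter readout depends on ELG1 protein level, which increases with genetic stress. After 16 hr compound exposure at 37 °C, luciferase activity was quantified using ONE-Glo.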
Hits are given with their value; i = inactive; ? = inconclusive; nt = no result shown; [ ] = dose if it differs, or a comment. The call rests on the fitted dose curve; in most records, active means well fitted curve in the direction sought with a large enough effect; inconclusive means small, poorly fitted or top-dose-only effect, or another doubt; inactive means no such curve, though single readings can be large; an effect the other way counts as inactive or inconclusive.

SMILES	NPC1 prom act	SMN2 splice enh	FLuc counter	p53 reactivator	Rab9 promoter act	ELG1 genotoxic
CC(=O)c1cccc(OCc2cc(C(=O)N(C)CCc3cnn(C)c3)no2)c1	i	nt	i	i	i	i
COc1cc(/C=C(\C#N)c2nc3ccccc3s2)cc([N+](=O)[O-])c1O	i	i	8.49µM	i	i	i
CCc1nnc(NC(=O)CSc2ccc(Cl)cc2)s1	i	nt	i	i	i	i
CCCCC(=O)Nc1cccc(NC(=O)c2ccc3c(c2)OCO3)c1	i	?	19µM	i	i	i
CCC(Sc1nc2ccccc2c2nc(CCc3c(C)n[nH]c3C)nn12)C(=O)Nc1ccc(OC)cc1 (centres undefined)	nt	nt	i	nt	nt	nt
Cc1ccsc1C1C(C#N)=C(N)N(N(C)C)C2=C1C(=O)CC(C)(C)C2 (centres undefined)	i	25.1µM	i	i	i	i
O=C(N/N=C/c1c[nH]c2ccccc12)c1ccc2c(c1)OCCO2	?	nt	0.953µM	?	?	?
O=C(Nc1ccc(F)cc1)C1CCN(C(=O)c2ccc(F)cc2)CC1	i	nt	nt	i	i	i
Cc1cc(C)nc(N/N=C/c2ccccc2OCc2cccc(Br)c2)n1	i	i	19µM	i	i	i
CCOC(=O)c1sc(N/N=C/c2ccccc2)nc1C	2.8µM	13µM	2.7µM	?	1.6µM	8.2µM
Cc1cccc(OCC(=O)Nc2cccc(-c3nc4ccccc4s3)c2)c1	nt	3.16µM	6.01µM	nt	nt	nt
COc1cccc(-c2nc(C(N)=O)c3c(n2)n(-c2ccc4c(c2)OCO4)c(=O)n3C)c1OC	nt	nt	i	nt	nt	nt
CCCCC(=O)Nc1cccc(NC(=O)c2ccc(Br)o2)c1	i	35µM	i[2.3 µM]	i	?	i
O=C(NC12CC3CC(CC(C3)C1)C2)c1ccc(-c2ccc(Br)cc2)o1	?	16µM	4.8µM	?	?	?
Nc1ccc(C(=O)N/N=C/c2ccccc2)cc1	?	?	11µM	i	3.2µM	?
Cc1ccccc1NC(=O)CSc1nc(-c2cccs2)nc2cc(=O)[nH]n12	i	nt	i	nt	i	nt
N#C/C(=C\c1ccc([N+](=O)[O-])cc1)c1ccccn1	1.58µM	nt	?	i	?	?
COc1cc(OC)c(NC(=O)CCn2cnc3onc(-c4ccc(F)cc4)c3c2=O)cc1Cl	nt	nt	i	nt	nt	nt
Cc1ccc(C(=O)COC(=O)c2cc(-c3cccs3)nc3ccccc23)cc1	nt	i	2.4µM	nt	nt	nt
COc1ccc(C2c3c(n(C)c4ccccc34)C(=O)N2CC(=O)Nc2cccc(F)c2)cc1 (centres undefined)	nt	nt	i	nt	nt	nt
COc1ccc(OCc2cc(C(=O)N3CCC(c4ccccc4)CC3)no2)c(Cl)c1	?	nt	24µM	i	2.8µM	i
Nc1nonc1C(=O)N/N=C/c1cc2c(cc1Br)OCO2	i	nt	?	i	i	i
COc1ccc(CCNC(=O)c2oc3ccccc3c2C)cc1	i	nt	19µM	i	i	i
CCOC(=O)c1c(S(=O)(=O)N2CCCC(C(=O)N3CCN(c4ccc(F)cc4)CC3)C2)c(C)n(C)c1C (centres undefined)	nt	nt	i	nt	nt	nt
COc1ccc(NC(=O)Nc2ncccc2C)cc1	?	11.2µM	10.7µM	?	?	?
SMILES	NPC1 prom act	SMN2 splice enh	FLuc counter	p53 reactivator	Rab9 promoter act	ELG1 genotoxic
O=C(c1ccc(CSc2nc3ccncc3n2Cc2cccc(F)c2)cc1)N1CCCCCC1	nt	i	?	nt	nt	nt
Cc1[nH]n(C(N)=S)c(=O)c1N=Nc1cc(-c2ccc(Br)cc2)[nH]n1	i	?	1.69µM	i	?	i
CCC(=O)N1CCN(c2ccc(NC(=O)c3ccco3)cc2)CC1	i	nt	?	i	i	?
O=C(N/N=C/c1ccc2c(c1)OCO2)c1cc(-c2ccccc2)nc2ccccc12	i	i[1.84 µM]	11µM	i	i	i
O=C(CSc1nnc2sc3ccccc3n12)c1ccco1	i	11.2µM	10.7µM	i	?	?
Cc1c(C(=O)NCCc2ccc(Cl)cc2)sc2nc3n(c(=O)c12)CCCC3	nt	nt	i	nt	nt	nt
Nc1ccc(/C=C/C(=O)c2cccs2)cc1	4µM	nt	1.3µM	?	3.5µM	?
COC(=O)c1ccc2c(c1)C(=O)/C(=C/c1ccc(O)cc1)O2	i	i[1.84 µM]	?	?	?	i
O=C(CSc1ncc2c(n1)-c1cc(Cl)ccc1N(Cc1ccccc1)S2(=O)=O)NCc1ccccc1	nt	nt	i	nt	nt	nt
CCOC(=O)C1CCN(S(=O)(=O)C(F)(F)c2nc3ccccc3s2)CC1	i	i	27µM	?	i	i
O=C(N/N=C/c1c[nH]c2ccccc12)c1cccc([N+](=O)[O-])c1	i	i	?	i	i	i
Cc1ccc(C(=O)NNC(=O)c2ccccc2)cc1S(=O)(=O)N1CCCCC1	i	nt	21µM	i	i	i
COc1ccc(/C(C)=N\NS(=O)(=O)c2ccccc2)cc1OC	i	i	i	i	i	i
Cc1c(/C=C/C(=O)c2cccs2)cnn1C	?	i	9.5µM	?	?	21µM
CCc1ccc(NC(=O)C2=CC=CN3CCS(=O)(=O)N=C23)cc1	i	nt	15µM	i	i	i
O=C1OCC2OC(O)C(O)C(O)C2OC(=O)c2cc(O)c(O)c(O)c2-c2c(O)c(O)c3oc(=O)c4c(c(O)c(O)c5oc(=O)c2c3c54)-c2c1cc(O)c(O)c2O (centres undefined)	i	nt	26.9µM	i	i	i
COc1ccc2nc(NC(=O)c3sc4nc(C)cc(C)c4c3N)sc2c1	?	nt	0.12µM	i	?	?
CCCn1cnc2cc(NCc3ccccc3O)ccc21	i	nt	?	i	i	i
Cc1ccc(NC(=O)COc2ccccc2C(=O)Nc2ccccc2)cc1Cl	i	i[1.84 µM]	?	i	i	i
CN1C2CCC1CC(NC(=O)c1cc(Cl)cc3[nH]cnc13)C2 (centres undefined)	i	nt	i	nt	i	i
C=CCN1C(=CCO)[C@H]2C[C@H]3[C@@H]1CC[C@@]31c3ccccc3N3C=C4[C@@H]5N(/C=C/2[C@H]31)c1ccccc1[C@]51CC[C@H]2[C@H]1C[C@@H]4/C(=C/CO)N2CC=C	nt	i	nt	nt	nt	nt
CC(C)Sc1ncc(Cl)c(C(=O)Nc2nc3ccc(S(C)(=O)=O)cc3s2)n1	nt	i	?	nt	nt	nt
CCN(CC)S(=O)(=O)c1ccc(N2CCOCC2)c(NC(=O)c2[nH]c(C)c(C(C)=O)c2C)c1	nt	nt	nt	i	nt	10.3µM
CC(CN1CCCCC1)OC(=O)/C=C/c1ccccc1 (centres undefined)	i	nt	i	i	i	i
CN(C)S(=O)(=O)c1cc(NC(=O)COC(=O)/C=C/c2ccco2)ccc1Cl	i	nt	?	i	i	i
Cn1c(=O)n(C)c2cc(NS(=O)(=O)c3ccc(Cl)cc3)c(NCc3ccccc3)cc21	nt	i	15µM	nt	nt	nt

High-throughput results deposited in PubChem BioAssay by National Center for Advancing Translational Sciences (NCATS).
